Results filed as inconclusive are left out. Calls of active or inactive are those of the source. Unless noted, calls follow the shape of the dose curve; as a rule, active = well fitted curve in the direction sought with a large enough effect in the repeat runs; inconclusive = weak or mixed curves; inactive = no such curve, though single readings can be large; an effect the other way counts as inactive or inconclusive.
Key:
[1] = target: Thyrotropin-releasing hormone receptor (Homo sapiens) (UniProt P34981); test: qHTS assay to identify small molecule agonists of the thyrotropin-releasing hormone receptor (TRHR) signaling pathway (AID 1346891; calls by dose curve; also: series mostly up to about 58 µM)
Thyrotropin-releasing hormone receptor (Homo sapiens), sequence (P34981 whole entry, looked up): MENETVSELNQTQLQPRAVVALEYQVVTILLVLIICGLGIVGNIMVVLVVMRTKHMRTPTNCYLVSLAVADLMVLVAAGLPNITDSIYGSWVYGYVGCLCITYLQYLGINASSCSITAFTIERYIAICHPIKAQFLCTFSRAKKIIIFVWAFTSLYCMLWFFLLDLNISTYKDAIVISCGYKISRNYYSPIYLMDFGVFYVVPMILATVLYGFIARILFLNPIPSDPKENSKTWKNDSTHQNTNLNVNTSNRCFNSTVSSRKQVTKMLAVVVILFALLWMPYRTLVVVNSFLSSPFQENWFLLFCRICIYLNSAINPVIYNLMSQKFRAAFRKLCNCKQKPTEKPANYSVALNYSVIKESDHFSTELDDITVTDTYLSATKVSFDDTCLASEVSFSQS
Outline: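 Intracellular calcium rise, read as fluorescence every second for 3 min, served as the agonist signal in dye-loaded HEK293 cells expressing TRHR; each compound ran at 15 concentrations in triplicate.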

[2] = Caspase-3/7 induction in HepG2 cells by small molecules, qHTS assay (AID 1346978); also: nearly all actives have a fitted effect of over 15% in size
Outline: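 Wild-type HepG2 cells, 2,000/well, settled 5 hr at 37 C and 5% CO2, then compound-treated for 17 hr; caspase-3/7 activity read by luminescent Caspase-Glo 3/7 after 30 min at room temperature.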

[3] = Caspase-3/7 induction in CHO-K1 cells by small molecules, qHTS cell viability counter screen (AID 1346979); also: nearly all actives have a fitted effect of over 35% in size; also: potency is read from the fitted curve at half-maximal effect
Outline: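 Cells (CHO-K1, wild type) are plated at 1,500 per well and incubated 5hr. Test compounds in DMSO are then pinned in, followed by 16hr at 37C and 5% CO2. Viability is read by CellTiter-Fluor fluorescence after 1hr.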

[4] = Caspase-3/7 induction in CHO-K1 cells by small molecules, qHTS assay (AID 1346980); also: nearly all actives have a fitted effect of over 15% in size
Outline: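 Wild-type CHO-K1 cells exposed to compounds for 17hr at 37 C, 5% CO2. Caspase-3/7 activity then measured by Caspase-Glo 3/7 luminescence after 30min at room temperature.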

[5] = Caspase-3/7 induction in HepG2 cells by small molecules, qHTS cell viability counter screen (AID 1346981); also: series mostly up to about 92 µM; nearly all actives have a fitted effect of over 30% in size
Outline: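 HepG2, WT, 2,000 cells/well; 5 hr pre-incubation 37 C/5% CO2; compound pin-transferred from DMSO; 16 hr exposure; CellTiter-Fluor, 1 hr; fluorescence read.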

[6] = target: Nuclear receptor subfamily 1 group I member 2 (Homo sapiens) (UniProt O75469); test: Human pregnane X receptor (PXR) small molecule agonists, qHTS assay (AID 1346982); also: nearly all actives have a fitted effect of over 35% in size; also: potency is read from the fitted curve at half-maximal effect
Nuclear receptor subfamily 1 group I member 2 (Homo sapiens), sequence (O75469 whole entry, looked up): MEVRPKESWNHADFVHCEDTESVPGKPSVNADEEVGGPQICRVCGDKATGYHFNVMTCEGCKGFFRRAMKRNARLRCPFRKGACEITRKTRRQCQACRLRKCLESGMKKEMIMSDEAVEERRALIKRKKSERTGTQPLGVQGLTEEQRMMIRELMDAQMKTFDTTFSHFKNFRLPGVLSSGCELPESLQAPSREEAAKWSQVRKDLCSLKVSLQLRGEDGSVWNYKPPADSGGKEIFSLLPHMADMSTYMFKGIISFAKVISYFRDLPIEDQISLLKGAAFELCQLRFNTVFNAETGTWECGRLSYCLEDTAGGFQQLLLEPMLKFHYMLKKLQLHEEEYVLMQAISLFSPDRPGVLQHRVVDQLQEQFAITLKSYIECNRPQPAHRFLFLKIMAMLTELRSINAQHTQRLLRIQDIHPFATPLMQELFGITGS
Outline: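 Luciferase signal from ONE-Glo (30 min, room temperature) measured activation of hPXR-driven CYP3A4 reporter expression in PXR-Luc HepG2 cells treated with compounds for 24 hr at 37 C.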

[7] = target: Cytochrome P450 2D6 (Homo sapiens) (UniProt P10635); test: Cytochrome P450 Family 2 Subfamily D Member 6 (CYP2D6) small molecule antagonists: luciferase reporter qHTS assay (AID 1671196); also: nearly all actives have a fitted effect of over 50% in size; also: potency is read from the fitted curve at half-maximal effect
Cytochrome P450 2D6 (Homo sapiens), sequence (P10635 whole entry, looked up): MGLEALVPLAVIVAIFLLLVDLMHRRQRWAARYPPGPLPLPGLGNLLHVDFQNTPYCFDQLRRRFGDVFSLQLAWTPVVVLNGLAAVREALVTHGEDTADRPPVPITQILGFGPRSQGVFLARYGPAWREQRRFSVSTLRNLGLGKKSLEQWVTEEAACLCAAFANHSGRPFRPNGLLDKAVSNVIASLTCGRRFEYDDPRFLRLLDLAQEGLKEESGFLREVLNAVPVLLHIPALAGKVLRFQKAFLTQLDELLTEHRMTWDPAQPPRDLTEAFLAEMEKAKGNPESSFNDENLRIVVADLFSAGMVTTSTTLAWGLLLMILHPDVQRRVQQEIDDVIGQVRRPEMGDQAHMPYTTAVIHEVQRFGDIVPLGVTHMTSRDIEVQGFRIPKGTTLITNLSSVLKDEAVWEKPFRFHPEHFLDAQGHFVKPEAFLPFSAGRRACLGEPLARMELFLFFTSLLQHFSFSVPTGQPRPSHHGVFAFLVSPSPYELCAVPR
Outline: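 Read-out is luminescence from luciferin formed by CYP2D6 turnover of a proluciferin substrate, recorded as relative luminescence units. Reactions ran 1 h at room temperature after NADPH regeneration solution was added.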

[8] = target: Cytochrome P450 2C19 (Homo sapiens) (UniProt P33261); test: Cytochrome P450 Family 2 Subfamily C Member 19 (CYP2C19) small molecule antagonists: luciferase reporter qHTS assay (AID 1671197); also: nearly all actives have a fitted effect of over 65% in size; also: potency is read from the fitted curve at half-maximal effect
Cytochrome P450 2C19 (Homo sapiens), sequence (P33261 whole entry, looked up): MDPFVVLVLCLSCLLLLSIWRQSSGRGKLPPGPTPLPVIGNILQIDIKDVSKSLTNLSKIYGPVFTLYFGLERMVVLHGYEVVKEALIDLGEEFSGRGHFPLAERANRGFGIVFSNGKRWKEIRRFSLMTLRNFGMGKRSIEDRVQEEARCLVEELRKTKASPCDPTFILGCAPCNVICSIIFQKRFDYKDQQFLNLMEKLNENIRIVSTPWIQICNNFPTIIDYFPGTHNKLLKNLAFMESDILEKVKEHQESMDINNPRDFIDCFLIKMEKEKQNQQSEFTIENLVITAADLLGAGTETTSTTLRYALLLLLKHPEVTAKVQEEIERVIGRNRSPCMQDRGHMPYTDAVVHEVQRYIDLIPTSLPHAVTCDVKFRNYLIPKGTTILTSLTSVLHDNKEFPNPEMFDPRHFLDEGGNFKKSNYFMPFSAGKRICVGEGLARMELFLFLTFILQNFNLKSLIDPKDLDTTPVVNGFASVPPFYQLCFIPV
Outline: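 Relative luminescence units recorded 20 min after the detection reagent stopped a 1 h, 37C CYP2C19 reaction on proluciferin substrate, which was started by NADPH regeneration following 10 min room-temperature compound preincubation; ketoconazole positive control.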

[9] = target: Cytochrome P450 2C9 (Homo sapiens) (UniProt P11712); test: Cytochrome P450 Family 2 Subfamily C Member 9 (CYP2C9) small molecule antagonists: luciferase reporter qHTS assay (AID 1671198); also: nearly all actives have a fitted effect of over 50% in size; also: potency is read from the fitted curve at half-maximal effect
Cytochrome P450 2C9 (Homo sapiens), sequence (P11712 whole entry, looked up): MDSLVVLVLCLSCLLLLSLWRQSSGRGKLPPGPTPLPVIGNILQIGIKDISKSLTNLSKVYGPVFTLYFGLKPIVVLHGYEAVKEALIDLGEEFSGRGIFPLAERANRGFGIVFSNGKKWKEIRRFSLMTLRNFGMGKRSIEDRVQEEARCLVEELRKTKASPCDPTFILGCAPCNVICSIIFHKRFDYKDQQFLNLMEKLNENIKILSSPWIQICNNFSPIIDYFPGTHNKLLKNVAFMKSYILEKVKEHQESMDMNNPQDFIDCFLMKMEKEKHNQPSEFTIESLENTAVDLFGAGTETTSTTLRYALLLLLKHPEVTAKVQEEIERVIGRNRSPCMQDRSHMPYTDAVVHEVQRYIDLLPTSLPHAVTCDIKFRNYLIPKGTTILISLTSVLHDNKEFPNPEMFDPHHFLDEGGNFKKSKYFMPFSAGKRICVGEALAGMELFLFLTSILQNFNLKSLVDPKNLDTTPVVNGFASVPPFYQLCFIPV
Outline: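 P450-Glo proluciferin substrate with CYP2C9 enzyme; 10 min RT preincubation, then NADPH regeneration 1 h at 37C; luciferin detection reagent 20 min RT, luminescence in relative luminescence units.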

[10] = target: Cytochrome P450 1A2 (Homo sapiens) (UniProt P05177); test: Cytochrome P450 Family 1 Subfamily A Member 2 (CYP1A2) small molecule antagonists: luciferase reporter qHTS assay (AID 1671199); also: nearly all actives have a fitted effect of over 50% in size; also: potency is read from the fitted curve at half-maximal effect
Cytochrome P450 1A2 (Homo sapiens), sequence (P05177 whole entry, looked up): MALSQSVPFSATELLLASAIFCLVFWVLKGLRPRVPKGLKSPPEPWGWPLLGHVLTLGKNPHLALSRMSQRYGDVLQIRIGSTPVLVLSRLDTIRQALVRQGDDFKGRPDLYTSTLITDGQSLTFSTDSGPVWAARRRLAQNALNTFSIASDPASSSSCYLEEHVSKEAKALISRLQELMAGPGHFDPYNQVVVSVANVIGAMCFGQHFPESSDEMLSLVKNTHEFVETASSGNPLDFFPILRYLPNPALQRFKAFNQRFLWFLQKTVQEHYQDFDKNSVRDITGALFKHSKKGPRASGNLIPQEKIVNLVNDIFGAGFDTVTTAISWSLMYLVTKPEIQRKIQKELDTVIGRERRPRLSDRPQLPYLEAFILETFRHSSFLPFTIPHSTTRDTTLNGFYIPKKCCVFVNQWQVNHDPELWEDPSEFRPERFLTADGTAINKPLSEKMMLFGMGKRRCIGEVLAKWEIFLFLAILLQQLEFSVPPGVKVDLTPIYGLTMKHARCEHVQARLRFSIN
Outline: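 P450-Glo CYP1A2, 1536-well qHTS: enzyme/proluciferin substrate + cpd (DMSO), 10 min RT; NADPH regen, 1 h RT; detection reagent, 20 min; luminescence, RLU.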

[11] = target: Voltage-gated inwardly rectifying potassium channel KCNH2 (Homo sapiens) (UniProt Q12809); test: Human Ether-a-go-go-Related Gene (hERG) channel small molecule antagonists: fluorescence cell-based qHTS assay (AID 1671200); also: nearly all actives have a fitted effect of over 50% in size; also: potency is read from the fitted curve at half-maximal effect
Voltage-gated inwardly rectifying potassium channel KCNH2 (Homo sapiens), sequence (Q12809 whole entry, looked up): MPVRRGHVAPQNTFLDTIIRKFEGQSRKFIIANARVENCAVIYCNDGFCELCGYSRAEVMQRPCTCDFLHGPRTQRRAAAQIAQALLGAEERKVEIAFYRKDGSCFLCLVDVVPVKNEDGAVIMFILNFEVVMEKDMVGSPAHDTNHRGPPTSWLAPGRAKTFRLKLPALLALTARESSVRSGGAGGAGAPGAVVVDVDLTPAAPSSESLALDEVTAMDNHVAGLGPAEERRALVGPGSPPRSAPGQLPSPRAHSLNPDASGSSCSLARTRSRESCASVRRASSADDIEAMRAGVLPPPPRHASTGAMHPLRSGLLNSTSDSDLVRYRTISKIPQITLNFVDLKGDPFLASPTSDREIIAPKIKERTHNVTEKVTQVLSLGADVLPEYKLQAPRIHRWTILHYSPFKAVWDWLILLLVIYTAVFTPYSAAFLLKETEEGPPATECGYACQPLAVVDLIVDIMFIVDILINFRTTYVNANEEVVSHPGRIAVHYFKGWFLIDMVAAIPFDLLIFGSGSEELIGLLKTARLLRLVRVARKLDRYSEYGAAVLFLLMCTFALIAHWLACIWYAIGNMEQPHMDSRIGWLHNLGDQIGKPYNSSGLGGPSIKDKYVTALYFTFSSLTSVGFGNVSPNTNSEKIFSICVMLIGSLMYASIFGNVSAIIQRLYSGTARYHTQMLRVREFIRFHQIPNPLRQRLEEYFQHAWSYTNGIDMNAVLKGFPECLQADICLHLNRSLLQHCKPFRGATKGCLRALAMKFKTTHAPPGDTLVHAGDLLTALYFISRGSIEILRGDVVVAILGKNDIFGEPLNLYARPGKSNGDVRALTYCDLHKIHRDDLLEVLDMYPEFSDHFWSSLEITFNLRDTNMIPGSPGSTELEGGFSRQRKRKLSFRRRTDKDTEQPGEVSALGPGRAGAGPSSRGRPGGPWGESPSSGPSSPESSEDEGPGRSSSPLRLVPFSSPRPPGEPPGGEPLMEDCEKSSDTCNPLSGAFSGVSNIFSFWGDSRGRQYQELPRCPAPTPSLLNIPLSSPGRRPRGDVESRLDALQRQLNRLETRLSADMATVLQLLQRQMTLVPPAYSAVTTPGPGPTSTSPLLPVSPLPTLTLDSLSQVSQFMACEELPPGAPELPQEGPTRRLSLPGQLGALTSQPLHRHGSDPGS
Outline: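 Channel function was assessed by thallium flux. Cells seeded the previous day and kept at 37 C took up FluxOR II dye over 1 h in the dark at room temperature, then sat another 10 min before stimulation.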

[12] = target: Cytochrome P450 3A4 (Homo sapiens) (UniProt P08684); test: Cytochrome P450 Family 3 Subfamily A Member 4 (CYP3A4) small molecule antagonists: luciferase reporter qHTS assay (AID 1671201); also: nearly all actives have a fitted effect of over 50% in size; also: potency is read from the fitted curve at half-maximal effect
Cytochrome P450 3A4 (Homo sapiens), sequence (P08684 whole entry, looked up): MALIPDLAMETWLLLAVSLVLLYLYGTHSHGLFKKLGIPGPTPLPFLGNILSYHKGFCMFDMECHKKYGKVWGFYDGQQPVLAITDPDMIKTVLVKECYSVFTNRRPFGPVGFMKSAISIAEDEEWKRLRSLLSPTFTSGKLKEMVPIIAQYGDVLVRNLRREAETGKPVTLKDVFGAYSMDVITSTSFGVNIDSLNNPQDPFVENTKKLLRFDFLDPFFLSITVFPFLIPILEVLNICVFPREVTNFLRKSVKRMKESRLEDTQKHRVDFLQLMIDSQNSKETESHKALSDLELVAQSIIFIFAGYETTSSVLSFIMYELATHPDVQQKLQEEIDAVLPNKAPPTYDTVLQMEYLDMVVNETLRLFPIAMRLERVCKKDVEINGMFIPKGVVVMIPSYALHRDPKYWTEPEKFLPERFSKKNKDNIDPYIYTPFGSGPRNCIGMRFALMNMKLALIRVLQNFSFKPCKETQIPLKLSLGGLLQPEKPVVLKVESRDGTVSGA
Outline: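 Compounds in DMSO were pin-transferred onto CYP3A4 enzyme-substrate mix and held 10 min at room temperature. NADPH regenerating solution started the reaction for 1 h; luciferin detection reagent stopped it, and luminescence was read after 20 min.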

[13] = Human pregnane X receptor (PXR) small molecule agonists, qHTS cell viability counter screen (AID 1346977); also: nearly all actives have a fitted effect of over 50% in size; also: potency is read from the fitted curve at half-maximal effect
Outline: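 PXR-Luc HepG2, 2,000 cells/well, 5% charcoal-stripped FBS; 5hr settle; cpd 24hr, 37C/5% CO2; CellTiter-Fluor at 23hr, read 1hr later (fluorescence).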

[14] = target: Nuclear receptor subfamily 1 group I member 2 (Rattus norvegicus) (UniProt Q9R1A7); test: Rat pregnane X receptor (rPXR) activation by small molecules, qHTS assay (AID 1346983); conditions: rPXR luciferase reporter cells, One-Glo luminescence, 24 h; max activation: stronger effect = higher value; also: nearly all actives have a fitted effect of over 20% in size
Nuclear receptor subfamily 1 group I member 2 (Rattus norvegicus), sequence (Q9R1A7 whole entry, looked up): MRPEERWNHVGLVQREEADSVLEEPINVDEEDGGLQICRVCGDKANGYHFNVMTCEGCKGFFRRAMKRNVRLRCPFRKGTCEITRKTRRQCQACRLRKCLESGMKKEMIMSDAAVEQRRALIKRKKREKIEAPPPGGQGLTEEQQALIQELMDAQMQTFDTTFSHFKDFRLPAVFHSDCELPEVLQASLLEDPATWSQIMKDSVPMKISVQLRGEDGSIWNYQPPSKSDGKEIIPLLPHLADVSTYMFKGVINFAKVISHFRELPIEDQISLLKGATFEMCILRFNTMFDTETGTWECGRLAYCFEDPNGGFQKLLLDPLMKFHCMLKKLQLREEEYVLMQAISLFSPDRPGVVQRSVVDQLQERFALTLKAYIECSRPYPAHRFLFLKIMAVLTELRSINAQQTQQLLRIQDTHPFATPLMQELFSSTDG
Outline: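 Cell-based rPXR activation assay: rPXR cells, 2,000 per well, rested 5hr at 37 C, then exposed to compounds in DMSO for 24 hr at 37 C. Luciferase activity read by One-Glo luminescence after 30 min at room temperature.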

[15] = target: Nuclear receptor subfamily 1 group I member 2 (Homo sapiens) (UniProt O75469); test: CYP3A4 induction through human pregnane X receptor (PXR) by small molecules, qHTS assay (AID 1346984); also: nearly all actives have a fitted effect of over 40% in size; also: potency is read from the fitted curve at half-maximal effect
Outline: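 Luminescence readout: luciferase signal after One-Glo (30 min, room temperature), following 3 h at 37C with 3uM final Luciferin-IPA P450 substrate. Cells were DPX-2 (HepG2, PXR/CYP3A4-luc co-transfected) dosed for 24 h.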

[16] = target: Nuclear receptor subfamily 1 group I member 2 (Homo sapiens) (UniProt O75469); test: Human pregnane X receptor (PXR) activation by small molecules, qHTS assay (AID 1346985); also: nearly all actives have a fitted effect of over 40% in size; also: potency is read from the fitted curve at half-maximal effect
Outline: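 DPX-2 cells (HepG2 co-transfected with a PXR response element and a CYP3A4-promoter luciferase construct) were seeded at 2,000 per well, rested 5 hr at 37C, then exposed to DMSO-dissolved compounds for 24 hr. Activation was read as luciferase luminescence.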
% is scaled to controls: 0 for no effect and ±100 for the full control effect.

CCCOC(=O)c1ccc(C(=O)OCCC)nc1
active: Potency [8] 4.48 µM | Potency [9] 7.1 µM | Potency [10] 11.2 µM
inactive: Potency [1] | Potency [2] | Potency [3] | outcome [4] | Potency [5] | Potency [6] | Potency [7] | Potency [11] | Potency [12]

Nc1ccc(Cl)cc1[N+](=O)[O-]
active: Potency [6] 60.5 µM | Potency [10] 9.93 µM
inactive: Potency [1] | Potency [13] | Potency [2] | Potency [8] | Potency [9] | Potency [11]

CCC(=O)Oc1ccc(/C(CC)=C(\CC)c2ccc(OC(=O)CC)cc2)cc1
active: Potency [3] 61.1 µM
inactive: Potency [1] | Potency [2] | outcome [4] | Potency [5] | Potency [7] | Potency [8] | Potency [9] | Potency [10] | Potency [11] | Potency [12]

CN1Cc2cc(C(=O)N3CCC(C4CCNCC4)CC3)ccc2N[C@@H](CC(=O)O)C1=O
inactive: Potency [1] | Potency [2] | Potency [3] | outcome [4] | Potency [5] | Potency [6] | Potency [7] | Potency [8] | Potency [9] | Potency [10] | Potency [11] | Potency [12]

C=CC(C)(O)CCCC(C)CCCC(C)CCCC(C)C (stereo not given)
inactive: Potency [1] | Potency [2] | Potency [3] | outcome [4] | Potency [5] | Potency [8] | Potency [11] | Potency [12]
active: Potency [6] 24.2 µM | Potency [10] 35.4 µM

O=C(CCCN1CCC(O)(c2ccc(Br)cc2)CC1)c1ccc(F)cc1
active: Potency [15] 11.2 µM | Potency [16] 11.2 µM | Potency [7] 2.45 µM | Potency [11] 0.239 µM
inactive: Potency [1] | Potency [13] | Potency [3] | outcome [4] | Potency [5] | max activation [14] -1.43% | Potency [8] | Potency [9] | Potency [10] | Potency [12]

CCCOc1ccc(S(=O)(=O)N2CCN(CC)CC2)cc1-c1nc2c(CC)n(Cc3ccccn3)nc2c(=O)[nH]1
inactive: Potency [1] | Potency [2] | Potency [3] | Potency [7] | Potency [10]
active: Potency [6] 10.9 µM | Potency [8] 71 µM | Potency [9] 3.17 µM | Potency [12] 0.399 µM

O=c1[nH]c2ccc(S(=O)CCN3CCC(Cc4ccc(F)cc4)CC3)cc2o1 (stereo not given)
active: Potency [3] 54.5 µM | Potency [7] 35.6 µM | Potency [8] 56.4 µM | Potency [11] 4.36 µM
inactive: Potency [1] | Potency [2] | outcome [4] | Potency [6] | Potency [9] | Potency [10]

OC(CCCN1CCCCC1)(c1ccccc1)c1ccccc1
inactive: Potency [1] | Potency [2] | Potency [3] | outcome [4] | Potency [5] | Potency [6] | Potency [9] | Potency [10] | Potency [11]
active: Potency [7] 0.11 µM

CCOC(=O)C(C)Oc1ccc(Oc2nc3ccc(Cl)cc3o2)cc1 (stereo not given)
inactive: Potency [1] | Potency [2] | Potency [3] | outcome [4] | Potency [5] | Potency [12]
active: Potency [8] 31.7 µM | Potency [9] 39.9 µM | Potency [10] 31.7 µM | Potency [11] 34.7 µM

COc1cc2ncnc(Nc3ccc(F)c(Cl)c3)c2cc1OCCCN1CCOCC1
inactive: Potency [1] | Potency [6] | max activation [14] -4.52% | Potency [9] | Potency [10] | Potency [11]
active: Potency [13] 23.7 µM | Potency [3] 29.8 µM | Potency [7] 13.8 µM | Potency [8] 38.9 µM

CCCCN(CCCC)CCCOC(=O)c1ccc(N)cc1
active: Potency [7] 0.0219 µM | Potency [11] 9.52 µM
inactive: Potency [1] | Potency [2] | Potency [3] | outcome [4] | Potency [5] | Potency [6] | max activation [14] 0.416% | Potency [15] | Potency [16] | Potency [9] | Potency [10] | Potency [12]

COc1ccc(C(=O)c2cccc(O)c2)c(OC)c1
active: Potency [6] 61 µM | Potency [8] 3.55 µM | Potency [12] 31.7 µM
inactive: Potency [1] | Potency [2] | Potency [3] | outcome [4] | Potency [7] | Potency [9] | Potency [11]

From PubChem BioAssay (Tox21)
